Data as given in PubChem BioAssay (NCATS).
Several values for one entry are separate records, joined by “and”; a condition that tells them apart may be missing. Identical values can stand only once. Inconclusive results are not listed. A number with no mark means an inactive call. Activity calls are given as the source filed them. Calls come from the whole dose curve; as a rule, active = well fitted activation curve with a large enough effect; inconclusive = small, poorly fitted or top-dose-only effect; inactive = no such curve, though single readings can be large or run the other way. Peptide text beside a SMILES is read from it. * marks the point of attachment. PhAc = O=C(Cc1ccccc1)*
Potency is the fitted concentration of half-maximal effect.

These compounds were tested against Cellular tumor antigen p53 (Homo sapiens) (UniProt P04637) (assay: Primary qHTS for small molecule compounds that upregulate eGFP-tagged delta133p53alpha (in N-terminal) cells. (AID 2060322; note: nearly all actives have a fitted effect of over 75% in size;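 for activation: cells pre-induced with doxycycline then dosed without doxycycline; series mostly up to about 56 µM; 0% = DMSO vehicle and 100% = reference activator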)). Details: NCI-H358 eGFP-delta133p53alpha fluorescence, 24 h; activation: stronger effect = higher value.
Chain of Cellular tumor antigen p53 (Homo sapiens) (P04637 whole entry, looked up): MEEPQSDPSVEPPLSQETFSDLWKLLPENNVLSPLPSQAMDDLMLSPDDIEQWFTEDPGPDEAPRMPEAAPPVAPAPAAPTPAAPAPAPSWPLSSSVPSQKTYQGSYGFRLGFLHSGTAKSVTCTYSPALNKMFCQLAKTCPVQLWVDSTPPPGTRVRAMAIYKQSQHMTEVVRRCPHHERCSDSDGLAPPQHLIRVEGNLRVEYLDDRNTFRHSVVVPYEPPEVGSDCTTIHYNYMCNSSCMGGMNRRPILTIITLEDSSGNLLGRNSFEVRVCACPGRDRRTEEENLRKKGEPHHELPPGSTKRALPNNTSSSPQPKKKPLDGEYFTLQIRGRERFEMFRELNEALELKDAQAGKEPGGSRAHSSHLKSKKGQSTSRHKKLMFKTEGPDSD
Procedure, shortened: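 NCI-H358 cells pre-induced 24 h with 10 ng/ml doxycycline for eGFP-delta133p53alpha, plated dox-free and exposed 24 h at 37C to titrated compounds. Fixed, Hoechst-stained; gated GFP peak intensity by laser scanning cytometry, normalized to DMSO (0%) and 57.5 uM 5-azacytidine (100%).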
C[C@@H]1C(=O)O[C@H]2[C@@H](O)C34[C@H]5C[C@@H](C(C)(C)C)C36[C@@H](OC(=O)[C@@H]6O)O[C@@]4(C(=O)O5)[C@@]12O (stereo not given in full) was tested, and the activation was 5.25%.
With CNC(=O)O[C@H]1COc2ccc(N3CCN(C4COC4)CC3)cc2[C@@H]1NC(=O)c1ccc(F)cc1 the activation was -1.43%.
For CC(C)NCC(C(=O)N1CCN(c2ncnc3c2C(C)CC3O)CC1)c1ccc(Cl)cc1 (stereo not given), the activation was 0.955%.
In the case of Cc1ccc(N2CCN(CCC3NC(=O)c4ccccc43)CC2)cc1C (stereo not given), the activation is reported as -7.16%.
With CCN1CCN(Cc2ccc(NC(=O)c3ccc(C)c(Oc4ncnc5[nH]c(C)cc45)c3)cc2C(F)(F)F)CC1 the Potency was 23.9 µM (active).
In the case of O=c1cc(N2CCOCC2)nc2c3ccccc3ccn12, the activation is reported as 6.21%.
CC(C)(F)CC(NC(c1ccc(-c2ccc(S(C)(=O)=O)cc2)cc1)C(F)(F)F)C(=O)NC1(C#N)CC1 (stereo not given) gave an activation of -1.43%.
O=C(CNC(=O)c1cccc(C(F)(F)F)c1)N[C@@H]1CCN(Cc2ccc(Cl)cc2)C1 was tested, and the activation was -2.86%.
Work on C[C@@H](NC(=O)c1cc(C(=O)N[C@@H](Cc2ccccc2)[C@H](O)CNC2CC2)cc(N(C)S(C)(=O)=O)c1)c1ccccc1 yielded an activation of -12.4%.
For CCOC(=O)CNC(=O)[C@@H]1CCCN1C(=O)Cc1ccccc1 (PhAc-Pro-Gly-OEt), the activation was 13.8%.
COc1cc(Br)c(Nc2nc(-c3c(C)nc4ncccn34)cs2)c(Br)c1 gave an activation of 14.8%.
In the case of Cc1cc(C)nc(NS(=O)(=O)c2ccc(NC(=S)NC(=O)COc3ccc(Br)cc3Cl)cc2)n1, the activation is reported as -6.21%.
In the case of O=C(COc1ccc2ccccc2c1Br)Nc1cccnc1, the activation is reported as -15.8%.
For Nc1nc2c(ncn2[C@@H]2O[C@H](CO)[C@@H](O)[C@H]2O)c(=O)[nH]1, the activation was -1.43%.
In the case of N[C@@H](CC(=O)Nc1ccc(Oc2cc(F)c(F)cc2Br)cc1)C(=O)O, the activation is reported as -8.11%.
O=C(NCc1ccc(OC(F)(F)F)cc1)C1c2ccccc2C(=O)N1C1CCOCC1 (stereo not given) gave an activation of -5.73%.
In the case of c1ccc(CN(CC2=NCCN2)c2ccccc2)cc1, the activation is reported as 0.837% and -3.82%.
O=C(N[C@H](Cc1cscn1)C(=O)N[C@@H](CC1CCCCC1)[C@@H](O)[C@@H](O)C1CC1)c1nc2ccccc2[nH]1 was tested, and the activation was 5.25%.
Compound CN(C)CC(c1ccc(O)cc1)C1(O)CCCCC1 (stereo not given) has an activation of -9.55%.
O=C(NCc1ccc(F)cc1)C(=O)c1c[nH]c2ccccc12 gave an activation of 5.73%.
For CC(Cc1cc2c(c(C(N)=O)c1)N(CCCO)CC2)NCCOc1ccccc1OCC(F)(F)F (stereo not given), the activation was 5.25%.
Compound CCn1c2ccccc2c2cc(CNC)ccc21 has an activation of 12.4%.
With CCN(CC)C(=O)Nc1ccc(OCC(O)CNC(C)(C)C)c(C(C)=O)c1 (stereo not given) the activation was -6.69% and 4.3%.
CC1(C)C(=O)C(C)(C)c2cc(C(=O)Nc3ccc(C(=O)O)cc3)ccc21 showed an activation of -2.39%.
For CC(C)(C)C1CCN(C(=O)n2ncc(C(O)(c3ccccc3)c3ccccc3)n2)CC1, the activation was 6.21%.
N[C@@H](CC(=O)N1CCn2c(nnc2C(F)(F)F)C1)Cc1[nH]nc2c(F)c(F)ccc12 was tested, and the activation was -3.82%.
In the case of Cc1[nH]c2ccccc2c1CC(=O)N[C@@H](Cc1ccccc1)C(=O)N(C)c1ccccc1, the activation is reported as 22.9%.
N[C@@H]1c2cccnc2[C@H](OC(=O)N2CCC(n3c(=O)[nH]c4ncccc43)CC2)CC[C@H]1c1cccc(F)c1F was tested, and the activation was -10.5%.
In the case of CC(NCCCc1cccc(C(F)(F)F)c1)c1cccc2ccccc12 (stereo not given), the activation is reported as -2.86%.
Compound CN(C)S(=O)(=O)c1ccc(NC(=S)N2CCC(C(O)(c3ccccc3)c3ccccc3)CC2)cc1 has an activation of -6.68%.
Compound CC(C)[N+]1(C)C2CCC1CC(OC(=O)C(CO)c1ccccc1)C2 (stereo not given) has an activation of 3.82%.
For CCOc1nc2c(N)ncnc2n1CC, the activation was -10%.
Work on O=C(O)c1ccccc1NC(=O)N1CCC(c2ccccc2C(F)(F)F)CC1 yielded an activation of -3.34%.
CC1(C)[C@H]2C[C@H](C/C=C\CCCC(=O)O)[C@@H](NC(=O)c3csc4ccc(O)cc34)[C@@H]1C2 gave an activation of -4.77%.
Work on CCCCc1c(-c2ccc(OC)cc2)[nH]c2nccnc12 yielded an activation of 5.25%.
